# Results published in PubChem BioAssay (NCI).
# The panel holds about 83,000 compounds, 20% with a hit somewhere; the sample as a whole holds those more often.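 96-well plates, one dose, 48 hours. Percent growth reported; active if below 10.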 A number with no mark means an inactive call. Calls of active or inactive are those of the source.
# System: T-47D breast
# Experiment: NCI-60 one-dose screen, 48 h (100 = growth as untreated, 0 = no growth, -100 = all killed)
# Settings: 10 µM unless noted
row,SMILES,growth
1,COc1cccc(CC(C)=C(c2ccc(OCCN(C)C)cc2)c2ccc(OCCN(C)C)cc2)c1,-72.7% (active)
2,N/C(=N\C(N)=N\c1nc2ccccc2s1)c1cccc(Br)c1,52.1%
3,O=C(Nc1ccc(Cl)c(Cl)c1)NS(=O)(=O)c1cnccc1Oc1ccc(F)cc1,-0.777% (active)
4,Cc1ccc(S(=O)(=O)NC(=O)n2cc(-c3ccncc3)c(-c3ccc(Cl)c(O)c3)n2)cc1,108%
5,CCN(CC)CCC(CNc1ccnc2cc(Cl)ccc12)c1ccc(Cl)cc1 (stereo not drawn),-76% (active)
6,CCN(CC)CCOc1ccc(Cl)c(C)c1,104%
7,OC(c1cc2cc(Br)ccc2c2cc(Br)ccc12)C1CCCCN1 (stereo not drawn),-75.3% (active)
8,CCN(CC)CCC(CNc1ccnc2cc(Cl)ccc12)c1ccccc1 (stereo not drawn),71%
9,CCCCCCCCCCCCNC(=O)[C@H]1CSC(c2cc3ccccc3s2)N1 (stereo partly drawn),52.5%
10,CCCCCCN1CSC(=S)N(CCCCCC)C1,96.4%
11,CC1(c2ccc(Cl)cc2)OC(=O)CC(=O)O1,95.3%
12,O=C(NS(=O)(=O)c1ccc2ccccc2c1)n1cc(-c2ccncc2)c(-c2ccc(Cl)c(O)c2)n1,78.6%
13,CN(C)CCOC(=O)Nc1ccccc1Cl,112%
14,Cc1c(C(=O)/C=C/c2csc3ccccc23)[n+](=O)c2ccccc2n1[O-],21.5%
15,CN(C)CCCN(c1nc(C(Cl)(Cl)Cl)ns1)c1nc(C(Cl)(Cl)Cl)ns1,67.7%
16,CCN(CC)CCC(CNc1c2ccc(Cl)cc2nc2ccc(OC)cc12)c1ccccc1 (stereo not drawn),-58.8% (active)
17,CN1CCN(Cc2ccc(NC(=O)c3nc4ccc5[nH]ncc5c4c4c3CCC4)cc2C(F)(F)F)CC1,-26.4% (active)
18,COc1ccc(N=Cc2c(O)ccc3c2oc2cc(Cl)c(O)c(Cl)c23)cc1,87.9%
19,O=C(O)C1CCCCN1c1nc(Cl)nc(Cl)n1 (stereo not drawn),99%

row,SMILES,growth
1,C=CCn1c2ccccc2c2c3c(c4c5ccccc5n(CC=C)c4c21)C(=O)N(O)C3=O,13%
2,Nc1cccc(Cl)c1N,54.6%
3,O=C(NS(=O)(=O)c1ccccc1)n1cc(-c2ccncc2)c(-c2ccc(Cl)c(O)c2)n1,107%
4,Cc1csc(NC(c2ccc(Br)cc2)c2c(C)nc3ccccn23)n1 (stereo not drawn),75.6%
5,O=S(=O)(c1ccc(OCCO)cc1)c1ccc(OCCO)cc1,120%
6,COc1cc(-c2nn(C(=O)NS(=O)(=O)c3ccccc3)cc2-c2ccncc2)ccc1Cl,62.6%
7,N=c1ccc2nc3ccc(N)cc3sc-2c1,5.98% (active)
8,Cc1ccc(Cc2c(C=O)nc(N)[nH]c2=O)c2ccccc12,95.5%
9,CCN(CC)CCCC(C)Nc1c2ccc(Cl)cc2nc2cc(OC)c(OC)cc12 (stereo not drawn),61.9%
10,CCCCCCCCCCCCNC(=O)[C@H]1CSC(c2ccsc2)N1 (stereo partly drawn),-41.2% (active)
11,CC(C)(C)NCCC(O)c1cc2c(Cl)cc(Cl)cc2c2cc(C(F)(F)F)ccc12 (stereo not drawn),-78.3% (active)
12,COc1cc2c(cc1O)CCN1C[C@@H](CC(C)C)[C@@H](O)C[C@@H]21,91.1%
13,Nc1ccc(C(=O)CSc2nc3ccccc3[nH]2)cc1,109%
14,CCCC(=O)Oc1ccc(/C(=C(\C)c2ccccc2)c2ccc(OCCN(CC)CC)cc2)cc1,46.8%
15,C/C=C(\C)C(C(=O)NC1CCCCC1)N(C(=O)C1CCc2cc(F)ccc2O1)c1ccc(Cl)cc1 (stereo not drawn),95.2%
16,Cn1ccc(=O)c(S(N)(=O)=O)c1,93.9%
17,O=c1[nH]c(NCc2ccccc2)nc2nc(Nc3ccc(NC(=S)Nc4ccccc4)cc3)nc(-c3ccc(O)cc3O)c12,84%
18,COc1ccc(-n2c(-c3ccccc3)c(-c3ccccc3)c3c(SCC(=O)N/N=C/c4ccc(Cl)cc4)ncnc32)cc1,79.9%
19,COc1ccc(S(=O)(=O)NCCCNc2nccc(-c3c(-c4cccc([N+](=O)[O-])c4)nc4sccn34)n2)cc1,3.31% (active)

# System: BT-549 breast
# Experiment: as above
# Settings: 10 µM unless noted
row,SMILES,growth
1,COc1cccc(CC(C)=C(c2ccc(OCCN(C)C)cc2)c2ccc(OCCN(C)C)cc2)c1,72.2%
2,N/C(=N\C(N)=N\c1nc2ccccc2s1)c1cccc(Br)c1,79.1%
3,O=C(Nc1ccc(Cl)c(Cl)c1)NS(=O)(=O)c1cnccc1Oc1ccc(F)cc1,93.7%
4,Cc1ccc(S(=O)(=O)NC(=O)n2cc(-c3ccncc3)c(-c3ccc(Cl)c(O)c3)n2)cc1,106%
5,CCN(CC)CCOc1ccc(Cl)c(C)c1,112%
6,OC(c1cc2cc(Br)ccc2c2cc(Br)ccc12)C1CCCCN1 (stereo not drawn),69%
7,CCCCCCCCCCCCNC(=O)[C@H]1CSC(c2cc3ccccc3s2)N1 (stereo partly drawn),-60.1% (active)
8,CCCCCCN1CSC(=S)N(CCCCCC)C1,100%
9,CC1(c2ccc(Cl)cc2)OC(=O)CC(=O)O1,109%
10,O=C(NS(=O)(=O)c1ccc2ccccc2c1)n1cc(-c2ccncc2)c(-c2ccc(Cl)c(O)c2)n1,100%
11,CN(C)CCOC(=O)Nc1ccccc1Cl,99.3%
12,Cc1c(C(=O)/C=C/c2csc3ccccc23)[n+](=O)c2ccccc2n1[O-],20.1%
13,CN(C)CCCN(c1nc(C(Cl)(Cl)Cl)ns1)c1nc(C(Cl)(Cl)Cl)ns1,74%
14,CC[N+](CC)=c1cc2oc3cc(N(C)C)ccc3nc-2cc1C,60.2%
15,CN1CCN(Cc2ccc(NC(=O)c3nc4ccc5[nH]ncc5c4c4c3CCC4)cc2C(F)(F)F)CC1,91.6%
16,COc1ccc(N=Cc2c(O)ccc3c2oc2cc(Cl)c(O)c(Cl)c23)cc1,53.3%
17,O=C(O)C1CCCCN1c1nc(Cl)nc(Cl)n1 (stereo not drawn),103%
18,C=CCn1c2ccccc2c2c3c(c4c5ccccc5n(CC=C)c4c21)C(=O)N(O)C3=O,45%

row,SMILES,growth
1,Nc1cccc(Cl)c1N,97.6%
2,O=C(NS(=O)(=O)c1ccccc1)n1cc(-c2ccncc2)c(-c2ccc(Cl)c(O)c2)n1,104%
3,Cc1csc(NC(c2ccc(Br)cc2)c2c(C)nc3ccccn23)n1 (stereo not drawn),90.7%
4,O=S(=O)(c1ccc(OCCO)cc1)c1ccc(OCCO)cc1,109%
5,COc1cc(-c2nn(C(=O)NS(=O)(=O)c3ccccc3)cc2-c2ccncc2)ccc1Cl,53.9%
6,Cc1ccc(Cc2c(C=O)nc(N)[nH]c2=O)c2ccccc12,87.9%
7,CCN(CC)CCCC(C)Nc1c2ccc(Cl)cc2nc2cc(OC)c(OC)cc12 (stereo not drawn),55.3%
8,CCCCCCCCCCCCNC(=O)[C@H]1CSC(c2ccsc2)N1 (stereo partly drawn),-67.6% (active)
9,CC(C)(C)NCCC(O)c1cc2c(Cl)cc(Cl)cc2c2cc(C(F)(F)F)ccc12 (stereo not drawn),69.6%
10,COc1cc2c(cc1O)CCN1C[C@@H](CC(C)C)[C@@H](O)C[C@@H]21,108%
11,Nc1ccc(C(=O)CSc2nc3ccccc3[nH]2)cc1,94.5%
12,CCCC(=O)Oc1ccc(/C(=C(\C)c2ccccc2)c2ccc(OCCN(CC)CC)cc2)cc1,78.7%
13,C/C=C(\C)C(C(=O)NC1CCCCC1)N(C(=O)C1CCc2cc(F)ccc2O1)c1ccc(Cl)cc1 (stereo not drawn),98.3%
14,Cn1ccc(=O)c(S(N)(=O)=O)c1,82%
15,O=c1[nH]c(NCc2ccccc2)nc2nc(Nc3ccc(NC(=S)Nc4ccccc4)cc3)nc(-c3ccc(O)cc3O)c12,155%
16,COc1ccc(-n2c(-c3ccccc3)c(-c3ccccc3)c3c(SCC(=O)N/N=C/c4ccc(Cl)cc4)ncnc32)cc1,85.2%
17,COc1ccc(S(=O)(=O)NCCCNc2nccc(-c3c(-c4cccc([N+](=O)[O-])c4)nc4sccn34)n2)cc1,36.5%
